High-throughput results (PubChem BioAssay)
Shown are actives, neighbours in structure and some others; about 3.6% of the full set was active somewhere.
LMP1 NFkB inh = reduces LMP1-driven NF-kappaB luciferase signal | AID 504558 | LMP1-induced NF-kappaB luciferase reporter cells, luminescence | hit rate 0.69% among 350,000 | inhibition, % at 12.5 µM; in the data active = inhibition above about 41%
LGR2 inh = blocks bursicon-induced cAMP signaling via Drosophila LGR2. AID 720647. inhibition, % at 9.99 µM. HEK293 LGR2, CRE-luciferase, bursicon-stimulated, 4 h. hit rate 0.35% among 380,000;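 active = drop in luminescence signal, shown as inhibition above about 50% in the replicate tests, limit read from the data, passing the limit was not always enough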;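 note: agonist challenge used bursicon conditioned medium at about half maximal strength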
HSF1 activator = increases HSF-1 driven luciferase reporter signal. hit rate 1.7% among 300,000. NIH3T3-HGL HSF-1 luciferase reporter, MG132, 8 h; 100% = twice DMSO control signal. AID 504408. activation, % at 9 µM;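 active = mean replicate activation of at least 50% with a set share of replicates each reaching 50%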
HSF1 inh = HSF1 inhibition. NIH3T3-HGL HSE-luciferase, MG132-induced, luminescence 8 h; hits give low values. activity change, negative = inhibition, % at 7.5 µM (by protocol). hit rate 0.77% among 300,000. AID 2098;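 active = more than half of replicate wells show activity change below -50%, luminescence cut by over half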;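 note: luciferase reports HSF-1 transcriptional activity via heat shock element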
TWEAK-Fn14 inh = inhibitors of TWEAK-Fn14 interaction signaling. hit rate 2% among 360,000. TWEAK-stimulated Fn14 reporter cells, luciferase luminescence, 8 h. AID 1159606. inhibition, % at 10 µM; in the data active = inhibition above about 50%
TROY signal inh = TROY signaling inhibition; Q293 LMP1-TROYcd NF-kB luciferase reporter, 4 h; inhibition, % at 10 µM; hit rate 0.98% among 360,000;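 active = compounds whose plate-normalised and pattern-corrected inhibition of the luciferase reporter signal at the single screening dose is 50% or more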
Of the large screens only hits and unclear results are named; the others gave an inactive call; ! = not active in a repeat.

CCc1ccc(-c2csc(NC(=O)c3cccnc3)n2)cc1	TWEAK-Fn14 inh 61
COc1cc(CN2CCc3ccccc3C2)ccc1O	TWEAK-Fn14 inh 91
COc1ccc(C(C)(C)C)cc1NC(=O)CNc1cccc2ccccc12	TWEAK-Fn14 inh 58
Cc1nnc(NC(=O)c2nc(S(=O)(=O)Cc3ccccc3)ncc2Cl)s1	TWEAK-Fn14 inh 91
COc1cccc(-c2cnc3c(c2)C(=O)N([C@H](C)CO)C[C@H](C)[C@@H](CN(C)Cc2ccc(F)cc2)O3)c1	none (no result: LMP1 NFkB inh, HSF1 activator, HSF1 inh, TWEAK-Fn14 inh, TROY signal inh)
CCCCC(=O)Nc1cc2nn(-c3ccc(OC)cc3)nc2cc1C	none
O=C(COC(=O)C1CCN(S(=O)(=O)c2cccc3cccnc23)CC1)c1ccc([N+](=O)[O-])cc1	HSF1 activator 107
S=C(Nc1cccc2ccccc12)Nc1cccc2ccccc12	TWEAK-Fn14 inh 92.0 (no result: HSF1 activator, HSF1 inh)
Cc1cccc(CSc2cn(CC(=O)N3CCOCC3)c3ccccc23)c1	HSF1 activator 76
COc1ccc(NC(=O)N(C)C[C@H]2Oc3ccc(NC(=O)Cn4cnnn4)cc3C(=O)N([C@@H](C)CO)C[C@H]2C)cc1	none (no result: LMP1 NFkB inh, HSF1 activator, HSF1 inh, TWEAK-Fn14 inh, TROY signal inh)
C[C@H]1CN([C@@H](C)CO)C(=O)c2cc(NS(=O)(=O)c3cccs3)ccc2O[C@@H]1CN(C)Cc1ccncc1	none (no result: LMP1 NFkB inh, HSF1 activator, HSF1 inh, TWEAK-Fn14 inh, TROY signal inh)
C[C@@H]1CCCCO[C@@H](CN(C)S(=O)(=O)c2ccccc2)[C@H](C)CN([C@@H](C)CO)C(=O)c2cc(NC(=O)Nc3ccc(C(F)(F)F)cc3)ccc2O1	none (no result: LMP1 NFkB inh, HSF1 activator, HSF1 inh, TWEAK-Fn14 inh, TROY signal inh)
COc1cc(C(c2sc3nc(C)nn3c2O)N2CCc3ccccc3C2)cc(OC)c1OC (configuration not stated)	LMP1 NFkB inh 86
O=C(NCCNC(=O)c1ccco1)c1cccc(F)c1	TROY signal inh 52 (no result: LGR2 inh)
O=C(Nc1ccc2c(c1)OCO2)N[C@@H]1CC[C@@H](CCNC(=O)C2CCCC2)O[C@@H]1CO	none (no result: LMP1 NFkB inh, HSF1 activator, HSF1 inh, TWEAK-Fn14 inh, TROY signal inh)
O=C(O)c1cccc(NC(=S)N/N=C/c2cccc(O)c2)c1	LGR2 inh 63, HSF1 inh inconclusive
COCC(=O)N1C[C@H](C)[C@@H](OC)CN(C)C(=O)c2cc(NC(=O)c3ccc(F)cc3)ccc2OC[C@@H]1C	none (no result: LMP1 NFkB inh, HSF1 activator, HSF1 inh, TWEAK-Fn14 inh, TROY signal inh)
CCc1cc[n+](CC(=O)Nc2ccc(Cl)cc2Cl)cc1	HSF1 inh -72
O=C(Nc1cccc(Br)c1)c1cc2ccccc2o1	HSF1 activator 86
O=C(COc1ccccc1)Nc1nnc(S(=O)(=O)N2CCCCCC2)s1	HSF1 inh -71
Cn1c(C=O)c(-c2ccc3cc[nH]c3c2)c2ccccc21	TWEAK-Fn14 inh 65.9 (no result: HSF1 activator, HSF1 inh)
CCCN1C[C@H](C)[C@@H](OC)CN(C)C(=O)c2ccc(NC(=O)Nc3ccccc3F)cc2OC[C@H]1C	none (no result: LMP1 NFkB inh, HSF1 activator, HSF1 inh, TWEAK-Fn14 inh, TROY signal inh)
O=C(N/N=C(\CC(=O)c1cccs1)C(F)(F)F)c1cccnc1	none
CC1CCN(c2ccc(-c3cccs3)nn2)CC1	LMP1 NFkB inh 57, LGR2 inh 75, HSF1 inh -67, TWEAK-Fn14 inh 105, TROY signal inh 66
NNC(=O)c1cccc(COc2ccc3c(c2)CCC3)c1	LMP1 NFkB inh 63, LGR2 inh inconclusive, HSF1 inh inconclusive
Cc1ccc(C(=O)O/N=C(\N)Cc2cccc3ccccc23)cc1	HSF1 activator 64
CO[C@@H]1CN(C)C(=O)c2cc(NC(=O)C3CCOCC3)ccc2OC[C@@H](C)N(CC2CCCCC2)C[C@H]1C	none (no result: LMP1 NFkB inh, HSF1 activator, HSF1 inh, TWEAK-Fn14 inh, TROY signal inh)
Cc1ccc(-c2nsc3c(N4CCC(C(N)=O)CC4)ncnc23)cc1	TWEAK-Fn14 inh 59 (no result: LGR2 inh)
CCNC(=O)C[C@@H]1CC[C@H]2[C@@H](COC[C@@H](O)CN2C(=O)C2CC2)O1	none (no result: LMP1 NFkB inh, HSF1 activator, HSF1 inh, TWEAK-Fn14 inh, TROY signal inh)
C[C@@H]1CN([C@@H](C)CO)C(=O)c2cc(NS(=O)(=O)c3cn(C)cn3)ccc2O[C@@H](C)CCCCO[C@H]1CN(C)Cc1ccc(C(F)(F)F)cc1	none (no result: LMP1 NFkB inh, HSF1 activator, HSF1 inh, TWEAK-Fn14 inh, TROY signal inh)
CN(C)CCCNC(=O)C[C@H]1CC[C@@H](NC(=O)Cc2cccnc2)[C@H](CO)O1	none (no result: LMP1 NFkB inh, HSF1 activator, HSF1 inh, TWEAK-Fn14 inh, TROY signal inh)
COC(=O)[C@@H]1[C@@H](CO)[C@@H]2Cn3c(ccc(-c4cccc(OC)c4)c3=O)[C@@H]2N1CC1CC1	none (no result: LMP1 NFkB inh, HSF1 activator, HSF1 inh, TWEAK-Fn14 inh, TROY signal inh)
C[C@@H]1CN([C@@H](C)CO)S(=O)(=O)c2ccc(-c3cccnc3)cc2O[C@@H]1CN(C)C(=O)C1CCCCC1	none (no result: LMP1 NFkB inh, HSF1 activator, HSF1 inh, TWEAK-Fn14 inh, TROY signal inh)
CCCCCCCCCCCCCCCCn1cc[n+](C)c1	TWEAK-Fn14 inh 78 (no result: LGR2 inh)
Cc1cc(C)cc(NC(=O)c2ccc(CSc3nnc(C)s3)cc2)c1	HSF1 activator 69
Cc1ccc(S(=O)(=O)Nc2cccc3c2O[C@@H](CN(C)C(=O)Nc2c(C)noc2C)[C@H](C)CN([C@H](C)CO)C3=O)cc1	none (no result: LMP1 NFkB inh, HSF1 activator, HSF1 inh, TWEAK-Fn14 inh, TROY signal inh)
Cc1nc(N)nc(N)c1-c1ccc(Cl)c(Cl)c1	none (no result: HSF1 activator, HSF1 inh)
Cc1ccc(C)c(N2CCN(C(=O)c3cc(S(=O)(=O)N4CCCC4)cn3C)CC2)c1	HSF1 inh -68.2
C=CCn1c2ccccc2c2nnc(SCCN3CCCCC3)nc21	none
CC(C)(C)c1ccc(C(=O)N/C(N)=N/c2nc3ccccc3o2)cc1	none (no result: LGR2 inh)
CC(C)c1nnc(NC(=O)CCS(=O)(=O)c2nc(-c3cccs3)cc(C(F)(F)F)n2)s1	HSF1 activator 195, TWEAK-Fn14 inh 62, TROY signal inh 50 (no result: LGR2 inh)
O=C(CCNS(=O)(=O)c1ccc(Br)cc1)NCCc1ccccc1	none
COCCNC(=O)C[C@H]1C[C@@H]2c3cc(NS(=O)(=O)c4ccccc4)ccc3O[C@@H]2[C@H](CO)O1	none (no result: LMP1 NFkB inh, HSF1 activator, HSF1 inh, TWEAK-Fn14 inh, TROY signal inh)
O=C(Nc1cnc2sccn2c1=O)c1ccc(Cl)cc1Cl	TWEAK-Fn14 inh 56.4
CCC(=O)/C=C1/Sc2ccccc2N1CC	none
Cc1ccc2nc(NCC(=O)O)nc(-c3ccccc3)c2c1	none (no result: LGR2 inh)
O=C(CSc1nnc(-c2ccccc2)c(-c2ccccc2)n1)N1CCc2ccccc21	HSF1 activator 130
Cc1noc(C)c1NC(=O)N(C)C[C@H]1Oc2ncc(C#CC(C)C)cc2C(=O)N([C@@H](C)CO)C[C@H]1C	none (no result: LMP1 NFkB inh, HSF1 activator, HSF1 inh, TWEAK-Fn14 inh, TROY signal inh)
Cc1cc(C)c2sc(NC(=O)C3CC3)nc2c1	LMP1 NFkB inh 48 (no result: LGR2 inh)
